Consider 1 sequence from paper PMC7862700, “An all-to-all approach to the identification of sequence-specific readers for epigenetic DNA modifications on cytosine”.

Holding throughout (assay): DAPPL (digital affinity profiling via proximity ligation, sequencing); 10 mM Tris-HCl pH 7.5, 50 mM NaCl, 1 mM DTT, 4% glycerol, room temperature, 30 min; GST-TFs on glutathione beads, 16-mer random dsDNA library, 0.1% formaldehyde crosslink after washing; high values mean tight binding
Common to all, as to conditions: protein: recombinant; tags: N-terminal GST; dsDNA, one strand shown

The target in one assay is T1, FLI1 (Homo sapiens, UniProt Q01543 1-452).
T1 sequence: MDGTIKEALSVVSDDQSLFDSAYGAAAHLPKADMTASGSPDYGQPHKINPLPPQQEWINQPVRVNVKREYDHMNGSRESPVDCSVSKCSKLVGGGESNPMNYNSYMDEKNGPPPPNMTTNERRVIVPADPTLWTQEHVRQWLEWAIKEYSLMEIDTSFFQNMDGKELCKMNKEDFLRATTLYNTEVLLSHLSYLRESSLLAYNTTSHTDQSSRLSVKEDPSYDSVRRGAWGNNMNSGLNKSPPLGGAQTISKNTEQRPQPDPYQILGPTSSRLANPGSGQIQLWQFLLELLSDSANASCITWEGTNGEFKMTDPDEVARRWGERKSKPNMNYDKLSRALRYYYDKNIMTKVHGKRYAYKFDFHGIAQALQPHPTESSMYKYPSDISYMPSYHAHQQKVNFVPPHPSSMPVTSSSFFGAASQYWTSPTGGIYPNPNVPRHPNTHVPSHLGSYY
The method, boiled down: (§1)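 Each value of binding signal is a hexamer's read frequency for a factor divided by the same hexamer's frequency in the tag-only sample. Barcoded, bead-captured GST fusions of human transcription factors made in yeast were pooled with that sample and incubated with 200 nmole of a random double-stranded 16-mer DNA library in Tris/NaCl/DTT/glycerol buffer at room temperature for 30 min. Washing, 0.1% formaldehyde crosslinking, proximity ligation, PCR and Illumina NextSeq500 sequencing followed.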

A further assay addresses T2, ELK1 (Homo sapiens, UniProt P19419 1-428).
T2 sequence: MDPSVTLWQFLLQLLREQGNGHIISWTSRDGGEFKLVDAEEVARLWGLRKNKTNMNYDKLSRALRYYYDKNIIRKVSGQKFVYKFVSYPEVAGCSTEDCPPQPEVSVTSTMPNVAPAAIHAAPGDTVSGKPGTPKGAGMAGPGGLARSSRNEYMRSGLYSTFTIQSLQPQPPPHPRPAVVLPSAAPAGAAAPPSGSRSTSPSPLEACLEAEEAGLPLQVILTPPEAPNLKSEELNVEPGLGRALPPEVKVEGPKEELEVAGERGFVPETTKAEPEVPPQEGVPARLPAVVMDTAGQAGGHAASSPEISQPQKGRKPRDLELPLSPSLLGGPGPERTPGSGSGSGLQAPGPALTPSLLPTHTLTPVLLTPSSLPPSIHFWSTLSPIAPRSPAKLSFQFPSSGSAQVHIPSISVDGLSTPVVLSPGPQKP
The method, boiled down:
as §1

Another assay concerns the target T3, GABPA (Homo sapiens, UniProt Q06546 1-454).
T3 sequence: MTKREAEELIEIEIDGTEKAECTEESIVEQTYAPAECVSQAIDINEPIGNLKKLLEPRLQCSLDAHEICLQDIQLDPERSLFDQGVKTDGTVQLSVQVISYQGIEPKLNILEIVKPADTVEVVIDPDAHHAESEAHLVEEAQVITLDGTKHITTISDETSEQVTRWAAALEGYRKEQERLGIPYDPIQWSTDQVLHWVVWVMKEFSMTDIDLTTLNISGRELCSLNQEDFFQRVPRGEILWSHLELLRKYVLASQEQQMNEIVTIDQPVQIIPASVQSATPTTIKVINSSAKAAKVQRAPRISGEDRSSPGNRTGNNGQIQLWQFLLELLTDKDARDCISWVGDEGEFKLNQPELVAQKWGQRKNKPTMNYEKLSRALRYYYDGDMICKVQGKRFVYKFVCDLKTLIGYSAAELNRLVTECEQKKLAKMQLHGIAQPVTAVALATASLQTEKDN
The method, boiled down: as §1

The next assay addresses T4, ERG (Homo sapiens, UniProt P11308 1-479).
T4 sequence: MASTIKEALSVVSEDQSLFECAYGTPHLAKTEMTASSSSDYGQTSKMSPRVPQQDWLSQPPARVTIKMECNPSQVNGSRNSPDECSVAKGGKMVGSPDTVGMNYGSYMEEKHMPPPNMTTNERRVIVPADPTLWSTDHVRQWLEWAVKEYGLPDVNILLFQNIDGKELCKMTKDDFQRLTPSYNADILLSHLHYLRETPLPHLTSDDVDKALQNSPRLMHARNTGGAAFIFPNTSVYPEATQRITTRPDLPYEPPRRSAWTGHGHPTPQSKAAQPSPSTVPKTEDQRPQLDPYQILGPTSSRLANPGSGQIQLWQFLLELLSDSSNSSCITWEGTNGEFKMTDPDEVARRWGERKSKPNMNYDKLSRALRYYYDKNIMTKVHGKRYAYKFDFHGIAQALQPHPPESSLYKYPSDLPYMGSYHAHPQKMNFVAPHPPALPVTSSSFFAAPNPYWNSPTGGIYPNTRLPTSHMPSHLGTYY
The method, boiled down: as §1

The target of a further assay is ELF1 (Homo sapiens, UniProt P32519 1-619). The method, boiled down:
as §1

The target of another assay is T5, EHF (Homo sapiens, UniProt Q9NZC4 1-300).
T5 sequence: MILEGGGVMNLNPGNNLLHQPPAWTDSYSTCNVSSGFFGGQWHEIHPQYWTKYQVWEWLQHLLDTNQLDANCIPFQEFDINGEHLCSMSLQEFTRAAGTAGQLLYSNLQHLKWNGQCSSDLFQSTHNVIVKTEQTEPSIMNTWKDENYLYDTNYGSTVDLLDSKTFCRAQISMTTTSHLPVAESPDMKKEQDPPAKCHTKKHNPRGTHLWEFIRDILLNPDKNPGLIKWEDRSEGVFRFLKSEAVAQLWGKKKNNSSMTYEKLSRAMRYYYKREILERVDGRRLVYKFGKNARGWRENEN
In a few lines: as §1

A further assay deals with SPI1 (Homo sapiens, UniProt P17947 1-270). The method, boiled down:
as §1

The target in the next assay is SPIB (Homo sapiens, UniProt Q01892 1-262). In a few lines: as §1
A further assay addresses T6, ELK3 (Homo sapiens, UniProt P41970 1-407).
T6 sequence: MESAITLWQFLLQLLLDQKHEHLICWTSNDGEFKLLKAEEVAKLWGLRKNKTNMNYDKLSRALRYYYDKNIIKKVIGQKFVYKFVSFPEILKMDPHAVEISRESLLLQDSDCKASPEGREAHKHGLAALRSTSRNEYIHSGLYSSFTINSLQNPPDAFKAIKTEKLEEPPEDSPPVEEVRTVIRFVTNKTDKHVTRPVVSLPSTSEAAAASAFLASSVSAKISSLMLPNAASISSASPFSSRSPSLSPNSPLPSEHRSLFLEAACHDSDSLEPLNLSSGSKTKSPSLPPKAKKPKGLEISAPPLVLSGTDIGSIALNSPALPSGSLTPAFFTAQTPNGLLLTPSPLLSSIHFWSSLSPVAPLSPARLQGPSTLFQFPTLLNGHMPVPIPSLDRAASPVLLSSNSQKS
In a few lines:
as §1

The next assay has as its target T7, FEV (Homo sapiens, UniProt Q99581 1-238).
T7 sequence: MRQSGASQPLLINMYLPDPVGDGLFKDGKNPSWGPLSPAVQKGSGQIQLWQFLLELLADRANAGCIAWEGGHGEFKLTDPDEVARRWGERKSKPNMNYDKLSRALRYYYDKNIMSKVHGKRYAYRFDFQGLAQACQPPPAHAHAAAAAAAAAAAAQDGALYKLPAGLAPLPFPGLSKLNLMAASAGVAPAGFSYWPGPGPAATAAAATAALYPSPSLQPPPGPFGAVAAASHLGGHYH
The method, boiled down:
as §1

ELF1, sequence (P32519 whole entry): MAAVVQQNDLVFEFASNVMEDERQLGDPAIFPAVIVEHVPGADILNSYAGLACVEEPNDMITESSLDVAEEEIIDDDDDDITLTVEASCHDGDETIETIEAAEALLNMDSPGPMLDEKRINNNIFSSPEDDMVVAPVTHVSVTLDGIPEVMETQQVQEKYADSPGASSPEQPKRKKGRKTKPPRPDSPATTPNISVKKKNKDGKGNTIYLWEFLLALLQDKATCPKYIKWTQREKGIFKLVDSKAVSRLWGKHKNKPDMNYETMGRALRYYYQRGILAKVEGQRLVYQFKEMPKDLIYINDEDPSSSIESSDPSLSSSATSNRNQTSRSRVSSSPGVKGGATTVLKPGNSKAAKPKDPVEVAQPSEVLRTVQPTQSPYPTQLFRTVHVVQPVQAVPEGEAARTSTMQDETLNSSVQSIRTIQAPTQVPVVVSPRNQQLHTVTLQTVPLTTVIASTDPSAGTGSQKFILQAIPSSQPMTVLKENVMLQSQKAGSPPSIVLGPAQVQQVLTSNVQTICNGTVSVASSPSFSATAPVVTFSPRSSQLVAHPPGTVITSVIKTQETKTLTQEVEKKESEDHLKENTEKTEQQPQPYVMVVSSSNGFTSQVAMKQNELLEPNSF
SPIB, sequence (Q01892 whole entry): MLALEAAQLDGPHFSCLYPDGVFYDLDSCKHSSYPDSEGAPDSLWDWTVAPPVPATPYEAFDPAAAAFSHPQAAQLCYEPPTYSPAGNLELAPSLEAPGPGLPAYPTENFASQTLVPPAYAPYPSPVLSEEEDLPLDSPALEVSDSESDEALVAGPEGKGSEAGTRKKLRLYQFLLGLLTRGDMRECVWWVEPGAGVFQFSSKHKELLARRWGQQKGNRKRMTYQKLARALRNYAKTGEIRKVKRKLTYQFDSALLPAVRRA

For the sequence ACCACG, the binding signal with FLI1 was 1.14 fold enrichment (6-mer frequency, TF over GST control); with ELK1 it was 1.16 fold enrichment (6-mer frequency, TF over GST control); in the assay with GABPA, 1.09 fold enrichment (6-mer frequency, TF over GST control); with ERG, 1.06 fold enrichment (6-mer frequency, TF over GST control); with ELF1, 1.18 fold enrichment (6-mer frequency, TF over GST control); in the assay with EHF it was 1.04 fold enrichment (6-mer frequency, TF over GST control). Further, the binding signal with SPI1 is 1.01 fold enrichment (6-mer frequency, TF over GST control); with SPIB it was 1.04 fold enrichment (6-mer frequency, TF over GST control); with ELK3, 1.08 fold enrichment (6-mer frequency, TF over GST control); with FEV, 1.05 fold enrichment (6-mer frequency, TF over GST control).
